In PubChem BioAssay:

assay: Wnt pathway potentiators raising nuclear beta-catenin – imaging, WNT3A-conditioned medium, mouse C2C12, NPC library, primary screen (AID 1117326); details: stimulation, at 2 µM, stronger effect = higher value; note: reference of the scale not given here

| SMILES | nuclear beta-catenin stimulation [%] |
| --- | --- |
| O=c1[nH]cc(F)c(=O)[nH]1 | 1.7 |
| CCc1nc(N)nc(N)c1-c1ccc(Cl)cc1 | 69.7 |
| CCc1cccc2c3c([nH]c12)C(CC)(CC(=O)O)OCC3 (centres undefined) | 0.3 |
| Nc1ncn([C@@H]2O[C@H](CO)[C@@H](O)[C@H]2O)c(=O)n1 | 1.8 |
| Cc1ccccc1C(OCCN(C)C)c1ccccc1 (centres undefined) | 1.7 |
| Cc1ccc(C)c(OCCCC(C)(C)C(=O)O)c1 | 1.2 |
| NC(=O)c1cnccn1 | -0.7 |
| CCCCCCNC(=O)n1cc(F)c(=O)[nH]c1=O | 9.5 |
| COC1=CC(=O)C[C@@H](C)[C@]12Oc1c(Cl)c(OC)cc(OC)c1C2=O | 0.3 |
| Cc1ncc([N+](=O)[O-])n1CC(C)O (centres undefined) | 1.6 |
| N[C@@H](C(=O)N[C@@H]1C(=O)N2C(C(=O)O)=C(Cl)CS[C@H]12)c1ccccc1 | 1.1 |
| CO[C@@]1(NC(=O)Cc2cccs2)C(=O)N2C(C(=O)O)=C(COC(N)=O)CS[C@@H]21 | -0.5 |
| OCCN1CCN(CCCN2c3ccccc3Sc3ccc(C(F)(F)F)cc32)CC1 | 6.3 |
| CN(C)CCOC(c1ccc(Cl)cc1)c1ccccn1 (centres undefined) | 0.3 |
| Cc1onc(-c2c(Cl)cccc2Cl)c1C(=O)N[C@@H]1C(=O)N2[C@@H]1SC(C)(C)[C@@H]2C(=O)O | 1.3 |
| COc1cc2nc(N(C)CCCNC(=O)C3CCCO3)nc(N)c2cc1OC (centres undefined) | 1.8 |
| NS(=O)(=O)c1cc(C2(O)NC(=O)c3ccccc32)ccc1Cl (centres undefined) | 6.2 |
| CN(C)CCc1c[nH]c2ccc(C[C@H]3COC(=O)N3)cc12 | 1.8 |
| Cc1ccc(-c2cc(C(F)(F)F)nn2-c2ccc(S(N)(=O)=O)cc2)cc1 | 0.5 |
| CN[C@H]1CC[C@@H](c2ccc(Cl)c(Cl)c2)c2ccccc21 | -1.4 |

| SMILES | nuclear beta-catenin stimulation [%] |
| --- | --- |
| O=S(=O)(O)CCS | 1.8 |
| C/C=C/C(=O)N(CC)c1ccccc1C | 0.9 |
| COc1ccc(OC)c(C(O)CNC(=O)CN)c1 (centres undefined) | 4.9 |
| Cn1cnc([N+](=O)[O-])c1Sc1ncnc2nc[nH]c12 | 0.7 |
| c1ccc2[nH]c(-c3cscn3)nc2c1 | 1.4 |
| CCCNCC(O)COc1ccccc1C(=O)CCc1ccccc1 (centres undefined) | 0.1 |
| NC(=O)N1c2ccccc2CC(=O)c2ccccc21 | 1.3 |
| Cc1cn([C@H]2C[C@H](N=[N+]=[N-])[C@@H](CO)O2)c(=O)[nH]c1=O | 1.3 |
| CN(CCOc1ccc(CC2SC(=O)NC2=O)cc1)c1ccccn1 (centres undefined) | 0.1 |
| COc1ccccc1OCC(O)COC(N)=O (centres undefined) | -1.9 |
| OC(CCN1CCCC1)(c1ccccc1)C1CCCCC1 (centres undefined) | 4.9 |
| O=C1C(CCS(=O)c2ccccc2)C(=O)N(c2ccccc2)N1c1ccccc1 (centres undefined) | 0 |
| COC(=O)Nc1nc2ccc(C(=O)c3ccccc3)cc2[nH]1 | 42.2 |
| CCn1cc(C(=O)O)c(=O)c2cc(F)c(N3CCN(C)CC3)cc21 | 1.2 |
| CN1CCCC(n2nc(Cc3ccc(Cl)cc3)c3ccccc3c2=O)CC1 (centres undefined) | 1.7 |
| NCc1ccc(S(N)(=O)=O)cc1 | 0.2 |
| Clc1ccc2c(c1)C(N1CCNCC1)=Nc1ccccc1O2 | -0.6 |
| CC(C)(C)NCC(O)COc1cccc2c1C[C@H](O)[C@H](O)C2 (some centres undefined) | -0.2 |
| NS(=O)(=O)c1cc2c(cc1Cl)NC=NS2(=O)=O | 3 |
